Reference: PubChem BioAssay (NCATS)
Several values for one entry are separate records, joined by “and”; a condition that tells them apart may be missing. Equal values may be shown once. Records with an inconclusive call do not appear. A call without a number means that no potency is given here. Activity calls are given as the source filed them. Unless noted, calls follow the shape of the dose curve; as a rule, active = well fitted curve in the direction sought with a large enough effect; inconclusive = small, poorly fitted or top-dose-only effect, or another doubt; inactive = no such curve, though single readings can be large; an effect the other way counts as inactive or inconclusive.

Legend:
[1] = target: Transient receptor potential cation channel subfamily V member 1 (Homo sapiens) (UniProt Q8NER1); test: HTS Assay for Compounds that Act as Enhancers of the Vanilloid Receptor 1 (AID 488979)
Sequence of Transient receptor potential cation channel subfamily V member 1 (Homo sapiens) (Q8NER1 whole entry, looked up): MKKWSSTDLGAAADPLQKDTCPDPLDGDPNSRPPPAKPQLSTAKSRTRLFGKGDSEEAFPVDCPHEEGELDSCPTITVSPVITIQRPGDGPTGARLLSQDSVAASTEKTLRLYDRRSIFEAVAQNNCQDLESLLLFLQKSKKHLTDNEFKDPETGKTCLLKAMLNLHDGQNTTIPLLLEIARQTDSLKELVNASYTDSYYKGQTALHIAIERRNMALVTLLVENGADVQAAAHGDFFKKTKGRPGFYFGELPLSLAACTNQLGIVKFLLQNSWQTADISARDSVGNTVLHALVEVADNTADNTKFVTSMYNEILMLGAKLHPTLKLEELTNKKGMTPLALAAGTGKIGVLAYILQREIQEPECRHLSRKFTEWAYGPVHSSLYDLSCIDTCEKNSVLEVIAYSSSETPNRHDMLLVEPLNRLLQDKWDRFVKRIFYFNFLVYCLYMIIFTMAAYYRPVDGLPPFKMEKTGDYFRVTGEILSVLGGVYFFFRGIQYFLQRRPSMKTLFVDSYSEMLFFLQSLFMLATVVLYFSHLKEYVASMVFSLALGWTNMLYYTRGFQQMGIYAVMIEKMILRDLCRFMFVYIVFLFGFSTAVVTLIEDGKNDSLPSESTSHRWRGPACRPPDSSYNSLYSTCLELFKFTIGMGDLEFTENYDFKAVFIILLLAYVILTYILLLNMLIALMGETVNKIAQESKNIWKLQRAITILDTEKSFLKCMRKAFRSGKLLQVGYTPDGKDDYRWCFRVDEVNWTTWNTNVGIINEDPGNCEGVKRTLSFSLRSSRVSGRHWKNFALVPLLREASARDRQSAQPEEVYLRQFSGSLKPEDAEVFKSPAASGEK
Summary of the method: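 TRPV1-expressing cells loaded with Fluo-8 calcium dye; compounds added and calcium influx read kinetically for 3 min (agonist phase), then capsaicin at EC20 added and read 2 min more for enhancement. Fluorescence ex 480/em 520 nm.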

[2] = target: Thyrotropin receptor (Homo sapiens) (UniProt P16473); test: qHTS Assay for Antagonists of the Thyroid Stimulating Hormone Receptor (AID 488980); also: series mostly up to about 58 µM
Sequence of Thyrotropin receptor (Homo sapiens) (P16473 whole entry, looked up): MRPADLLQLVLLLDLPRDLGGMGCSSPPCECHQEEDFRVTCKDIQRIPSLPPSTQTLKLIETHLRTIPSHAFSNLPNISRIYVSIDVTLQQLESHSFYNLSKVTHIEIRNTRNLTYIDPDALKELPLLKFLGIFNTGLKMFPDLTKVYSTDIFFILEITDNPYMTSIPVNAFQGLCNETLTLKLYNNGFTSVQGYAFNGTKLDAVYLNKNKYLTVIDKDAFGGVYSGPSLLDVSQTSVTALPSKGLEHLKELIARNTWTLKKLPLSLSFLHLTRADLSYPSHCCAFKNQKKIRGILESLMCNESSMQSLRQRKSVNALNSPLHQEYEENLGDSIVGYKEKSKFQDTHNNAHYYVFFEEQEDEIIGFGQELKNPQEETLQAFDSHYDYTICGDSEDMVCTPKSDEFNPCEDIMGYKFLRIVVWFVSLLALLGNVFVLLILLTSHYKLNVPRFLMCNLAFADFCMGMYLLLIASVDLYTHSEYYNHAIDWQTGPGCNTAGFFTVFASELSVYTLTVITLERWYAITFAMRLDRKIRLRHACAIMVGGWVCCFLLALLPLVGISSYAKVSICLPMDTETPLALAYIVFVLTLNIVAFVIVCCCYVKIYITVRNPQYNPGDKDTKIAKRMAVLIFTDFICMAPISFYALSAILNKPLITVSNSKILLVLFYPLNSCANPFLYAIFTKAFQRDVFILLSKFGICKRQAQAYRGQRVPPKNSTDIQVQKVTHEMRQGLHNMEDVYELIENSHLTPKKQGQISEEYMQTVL
Summary of the method: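 Readout is cAMP by HTRF competition between cellular cAMP and cAMP-d2 for a cryptate-labelled antibody. Antagonism was assessed in TSHR-transfected HEK293 cells stimulated with 4 nM TSH (EC80, final) in the presence of RO 20-1724.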

[3] = target: D(1A) dopamine receptor (Homo sapiens) (UniProt P21728); test: HTS Assay for Allosteric Agonists of the Human D1 Dopamine Receptor: Primary Screen for Agonists (AID 488981)
Sequence of D(1A) dopamine receptor (Homo sapiens) (P21728 whole entry, looked up): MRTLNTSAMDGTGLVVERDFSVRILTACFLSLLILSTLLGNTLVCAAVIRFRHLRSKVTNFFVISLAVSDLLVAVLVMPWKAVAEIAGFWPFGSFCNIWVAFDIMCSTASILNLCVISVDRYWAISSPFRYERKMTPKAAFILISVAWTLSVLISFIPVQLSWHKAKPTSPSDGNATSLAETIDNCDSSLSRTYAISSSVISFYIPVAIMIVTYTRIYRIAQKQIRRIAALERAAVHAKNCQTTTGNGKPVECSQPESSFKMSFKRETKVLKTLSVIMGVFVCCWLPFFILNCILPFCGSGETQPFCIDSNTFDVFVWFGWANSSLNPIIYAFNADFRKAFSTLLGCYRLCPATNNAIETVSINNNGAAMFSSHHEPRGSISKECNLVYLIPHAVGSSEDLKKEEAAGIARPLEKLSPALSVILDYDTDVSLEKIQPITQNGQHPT
Summary of the method: (§1)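 Tetracycline-induced HEK293 T-REx cells force-coupled to calcium signalling were incubated overnight at 30 C and dye-loaded at room temperature. Calcium flux over 180 s after compound addition flagged agonists; a further 180 s read after EC20 dopamine flagged potentiators.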

[4] = target: D(1A) dopamine receptor (Homo sapiens) (UniProt P21728); test: HTS Assay for Allosteric Agonists of the Human D1 Dopamine Receptor: Primary Screen for Potentiators (AID 488982); also: potency is read from the fitted curve at half-maximal effect
Summary of the method: as §1

[5] = Validation screen for small molecules that induce genotoxicity in human embryonic kidney (HEK293T) cells expressing luciferase-tagged ELG1 (AID 493106)
Summary of the method: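 Luminescence from an ELG1-luciferase fusion serves as the read-out, rising when genetic stress elevates ELG1 protein. HEK293T reporter cells (2,000 per well) received 23 nL compound, incubated 16 hr at 37 °C, then ONE-Glo for 30 min at room temperature.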

[6] = target: Thyrotropin-releasing hormone receptor (Homo sapiens) (UniProt P34981); test: qHTS for Small Molecule Agonists and Allosteric Enhancers of Human TRH Receptor: Validation Screen for Agonists (AID 493127;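 active = calcium activation more than 3 SD above the typical response in the agonist read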;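 also: intracellular calcium rise by fluo-8 fluorescence before TRH EC20 addition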); conditions: TRH receptor agonist cell assay; at 2 µM; stronger effect = higher value
Sequence of Thyrotropin-releasing hormone receptor (Homo sapiens) (P34981 whole entry, looked up): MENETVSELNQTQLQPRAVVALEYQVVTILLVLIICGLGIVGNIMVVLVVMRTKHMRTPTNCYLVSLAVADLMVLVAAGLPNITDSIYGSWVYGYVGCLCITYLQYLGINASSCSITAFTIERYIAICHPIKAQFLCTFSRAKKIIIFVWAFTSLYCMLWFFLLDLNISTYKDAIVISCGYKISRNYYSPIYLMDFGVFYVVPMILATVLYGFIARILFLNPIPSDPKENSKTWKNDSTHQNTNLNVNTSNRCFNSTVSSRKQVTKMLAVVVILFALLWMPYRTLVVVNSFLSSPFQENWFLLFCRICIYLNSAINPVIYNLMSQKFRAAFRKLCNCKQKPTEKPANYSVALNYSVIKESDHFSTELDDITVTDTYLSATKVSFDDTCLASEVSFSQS
Summary of the method: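 Cells 2000/well, 10% FCS, 18 h 33.5C/5% CO2 → fluo-8 Ca dye, RT 30 min–1.5 h → FDSS baseline 10 × 1 s → compound added → 230 cycles (1 s/cycle) agonist mode. TRH controls.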

[7] = Nrf2 qHTS screen for inhibitors: Validation (AID 493153; active = well fitted inhibition curve with a large enough effect in the main read-out, with a control signal flat, not every such curve was filed as active; also: potency is read from the fitted curve at half-maximal effect); conditions: Potency: luciferase luminescence; viability change: measured here: cytotoxicity max response
Summary of the method: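 Luminescence from an ARE-firefly luciferase reporter in A549 cells gives Nrf2 inhibition; an earlier CellTiter-Fluor fluorescent read flags cytotoxicity. Cells in 5% FBS OPTI-MEM received compound dilution series for 18-24 h at 37°C.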

[8] = target: Galactokinase (Homo sapiens) (UniProt P51570); test: qHTS Validation Assay for Inhibitors of Human Galactokinase (GALK) (AID 493189)
Summary of the method: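 5 nM GALK / 100 uM galactose / 35 uM ATP, 20 mM HEPES pH8.0, 5 mM MgCl2, 60 mM NaCl, 1 mM DTT, 0.01% BSA (final). RT 1 h; Kinase-Glo Plus luminescence.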

[9] = Validation screen for small molecules that induce DNA re-replication in SW480 colon adenocarcinoma cells (AID 504364)
Summary of the method: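 250 cells/well; compound pinned in; 48 hr, 37 C, 5% CO2; Hoechst added, 40 min; nuclear fluorescence imaged, 405 ex / 500-530 em; re-replication scored as increase in high-intensity nuclei.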

[10] = target: Peptidyl-prolyl cis-trans isomerase NIMA-interacting 1 (Homo sapiens) (UniProt Q13526); test: qHTS Validation Assay to Find Inhibitors of Pin1 (AID 504536; active = well fitted inhibition curve with a large enough effect in the polarisation, with a control signal flat, not every such curve was filed as active; the % refers to the polarisation)
Sequence of Peptidyl-prolyl cis-trans isomerase NIMA-interacting 1 (Homo sapiens) (Q13526 whole entry, looked up): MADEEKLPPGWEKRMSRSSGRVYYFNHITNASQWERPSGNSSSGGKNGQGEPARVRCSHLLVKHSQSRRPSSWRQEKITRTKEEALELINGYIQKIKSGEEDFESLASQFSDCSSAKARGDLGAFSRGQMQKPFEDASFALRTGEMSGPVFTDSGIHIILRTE
Summary of the method: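 Fluorescence polarization competition: compounds (titration) displace HiFluor-488-labeled Pin1-1b peptide from Pin1 (0.3 uM final) in pH 7.5 HEPES buffer with DTT, 10 min at room temperature; %Activity normalized to no-enzyme wells, curves fitted.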

[11] = target: Phosphoglycerate kinase, glycosomal (Trypanosoma brucei brucei) (UniProt P07378); test: qHTS Validation Assay to Find Inhibitors of Phosphoglycerate Kinase (AID 504547)
Summary of the method: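 Substrate/PGK mix plus compound; reaction started with GAPDH (100nM final) to form 1,3-BPG; 60 min RT; Kinase-Glo Plus 10 min; luminescence. TEA 100mM pH 7.6, MgCl2 5mM, Tween-20 0.01%.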

[12] = target: phosphoglycerate mutase (Leishmania major) (UniProt Q4Q090); test: qHTS Validation Assay to Find Inhibitors of Phosphoglycerate Mutase (AID 504548); conditions: Potency: inhibition qHTS;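 also: end-point luminescence from Kinase-GloPlus after the PGAM reaction; series mostly up to about 58 µM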
Sequence of phosphoglycerate mutase (Leishmania major) (Q4Q090 1-553): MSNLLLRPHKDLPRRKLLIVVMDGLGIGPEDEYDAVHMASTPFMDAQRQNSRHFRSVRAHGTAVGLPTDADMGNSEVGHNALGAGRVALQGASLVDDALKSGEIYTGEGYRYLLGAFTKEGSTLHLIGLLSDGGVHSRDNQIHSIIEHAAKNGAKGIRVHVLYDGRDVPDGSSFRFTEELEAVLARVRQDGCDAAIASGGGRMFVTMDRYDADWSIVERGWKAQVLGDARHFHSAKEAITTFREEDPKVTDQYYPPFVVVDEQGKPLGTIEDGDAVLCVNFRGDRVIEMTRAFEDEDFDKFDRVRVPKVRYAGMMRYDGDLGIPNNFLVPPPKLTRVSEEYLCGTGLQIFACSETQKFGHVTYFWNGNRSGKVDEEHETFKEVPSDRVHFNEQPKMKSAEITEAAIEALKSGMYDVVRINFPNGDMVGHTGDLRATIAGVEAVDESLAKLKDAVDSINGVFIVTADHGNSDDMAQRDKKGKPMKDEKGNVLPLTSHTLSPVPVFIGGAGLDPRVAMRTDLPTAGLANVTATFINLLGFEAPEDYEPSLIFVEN
Summary of the method: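 Inhibition of L. major PGAM was assessed by Kinase-GloPlus luminescence following a 45-minute room-temperature reaction with enzyme at 1.25nM final.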

[13] = target: Ubiquitin carboxyl-terminal hydrolase 1 (Homo sapiens) (UniProt O94782); test: Inhibitors of USP1/UAF1: Pilot qHTS (AID 504865);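 also: rhodamine fluorescence freed from ubiquitin-rhodamine substrate followed over time; top concentration of the series differs between compounds; nearly all actives have a fitted effect of over 35% in size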
Summary of the method: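 In 50mM HEPES pH 7.8 containing 0.5mM EDTA, 1mM TCEP, 0.1 mg/ml BSA and 0.01% Tween-20, 1nM USP1/UAF1 is exposed to compound for 15 min, then Ub-Rho (150nM final) is added and fluorescence is read over time.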

[14] = qHTS for Inhibitors of ATXN expression: Validation (AID 588378); also: nearly all actives have a fitted effect of over 75% in size; also: potency is read from the fitted curve at half-maximal effect
Summary of the method: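 Compounds were pinned onto attached HEK293 cells carrying an ATXN2-firefly luciferase construct and incubated 24 hrs at 37 degrees C. Each well then received a fluorescent viability reagent followed by luciferase substrate for end-point luminescence.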

[15] = target: D(1A) dopamine receptor (Homo sapiens) (UniProt P21728); test: HTS Assay for Allosteric Agonists of the Human D1 Dopamine Receptor: Primary Screen for Antagonists (AID 488983);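 also: calcium flux response to an EC80 dopamine challenge measured with no-wash dye; nearly all actives have a fitted effect of over 65% in size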
Summary of the method: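 Cells are induced with tetracycline and incubated overnight at 30 C, then loaded with calcium dye for 30 to 90 minutes at room temperature. Compound addition is followed by a 180 s read, then an EC80 dopamine addition and another 180 s read.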

[16] = target: ATPase family AAA domain-containing protein 5 (Homo sapiens) (UniProt Q96QE3); test: Validation screen for small molecules that inhibit ELG1-dependent DNA repair in human embryonic kidney (HEK293T) cells expressing luciferase-tagged ELG1 (AID 493107);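 also: cells co-treated with the DNA-damaging agent 5-fluorouridine alongside compound; series mostly up to about 46 µM; inhibitors lower the ELG1-luciferase luminescence signal; nearly all actives have a fitted effect of over 70% in size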
Sequence of ATPase family AAA domain-containing protein 5 (Homo sapiens) (Q96QE3 whole entry, looked up, the tested form may be a part): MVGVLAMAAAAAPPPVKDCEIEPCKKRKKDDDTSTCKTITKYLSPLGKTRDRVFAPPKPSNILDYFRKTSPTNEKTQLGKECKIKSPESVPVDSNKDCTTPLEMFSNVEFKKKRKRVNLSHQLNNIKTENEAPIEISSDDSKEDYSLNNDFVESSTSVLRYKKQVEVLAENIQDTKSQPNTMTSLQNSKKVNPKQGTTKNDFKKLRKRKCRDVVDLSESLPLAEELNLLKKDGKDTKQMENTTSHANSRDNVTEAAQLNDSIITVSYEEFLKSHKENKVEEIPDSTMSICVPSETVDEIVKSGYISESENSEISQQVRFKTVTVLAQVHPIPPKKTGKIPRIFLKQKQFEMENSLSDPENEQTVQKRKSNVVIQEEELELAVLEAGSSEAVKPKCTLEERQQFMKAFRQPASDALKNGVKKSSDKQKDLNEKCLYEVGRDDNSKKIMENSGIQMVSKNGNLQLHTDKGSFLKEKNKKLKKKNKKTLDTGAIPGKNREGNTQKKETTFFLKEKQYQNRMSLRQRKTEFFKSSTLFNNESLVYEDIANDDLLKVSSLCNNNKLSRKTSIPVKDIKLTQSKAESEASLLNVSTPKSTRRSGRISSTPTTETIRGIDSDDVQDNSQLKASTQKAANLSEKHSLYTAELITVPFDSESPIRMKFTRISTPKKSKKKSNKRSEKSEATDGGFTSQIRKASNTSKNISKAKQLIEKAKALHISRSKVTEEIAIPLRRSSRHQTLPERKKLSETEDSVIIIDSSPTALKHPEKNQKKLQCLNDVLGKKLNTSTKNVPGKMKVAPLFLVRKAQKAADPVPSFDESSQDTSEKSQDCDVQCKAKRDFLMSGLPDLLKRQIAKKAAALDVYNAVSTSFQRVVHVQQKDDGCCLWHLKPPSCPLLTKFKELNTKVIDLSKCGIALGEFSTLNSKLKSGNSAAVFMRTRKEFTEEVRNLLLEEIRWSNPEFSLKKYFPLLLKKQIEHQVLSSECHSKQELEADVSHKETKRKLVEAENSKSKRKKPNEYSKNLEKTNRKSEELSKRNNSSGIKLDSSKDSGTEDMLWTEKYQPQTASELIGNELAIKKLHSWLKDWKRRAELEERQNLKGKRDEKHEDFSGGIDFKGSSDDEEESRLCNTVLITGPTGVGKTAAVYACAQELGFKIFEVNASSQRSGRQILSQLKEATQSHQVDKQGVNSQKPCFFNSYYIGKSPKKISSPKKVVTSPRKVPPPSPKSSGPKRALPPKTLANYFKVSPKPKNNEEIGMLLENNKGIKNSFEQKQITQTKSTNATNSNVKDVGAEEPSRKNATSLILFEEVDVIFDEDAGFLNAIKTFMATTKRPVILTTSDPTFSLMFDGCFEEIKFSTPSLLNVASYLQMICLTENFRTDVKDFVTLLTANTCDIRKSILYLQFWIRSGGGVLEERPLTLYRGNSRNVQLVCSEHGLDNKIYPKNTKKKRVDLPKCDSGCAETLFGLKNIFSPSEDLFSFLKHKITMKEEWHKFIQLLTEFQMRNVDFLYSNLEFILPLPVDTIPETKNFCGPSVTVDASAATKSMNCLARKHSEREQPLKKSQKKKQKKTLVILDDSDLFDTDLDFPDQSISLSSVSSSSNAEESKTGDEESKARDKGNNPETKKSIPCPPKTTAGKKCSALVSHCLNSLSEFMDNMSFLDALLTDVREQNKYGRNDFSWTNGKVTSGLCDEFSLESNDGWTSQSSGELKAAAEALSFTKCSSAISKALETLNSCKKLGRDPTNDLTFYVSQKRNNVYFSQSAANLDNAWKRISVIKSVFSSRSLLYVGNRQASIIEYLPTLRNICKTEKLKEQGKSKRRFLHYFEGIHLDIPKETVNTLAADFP
Summary of the method: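 Luminescence from ONE-Glo, developed 30 min at room temperature, served as read-out of ELG1-luciferase levels. Beforehand, reporter HEK293T cells received 5-fluorouridine plus test compound for 16 hr at 37 °C.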

[17] = qHTS for Inhibitors of Cell Surface uPA Generation: Validation Assay (AID 493164)
Summary of the method: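 RAW 264.7 cells (4000/well) were plated overnight, then exposed for 18 h at 37 C, 5% CO2 to compounds in a 7-point 1:5 titration (2.45 nM–38.3 uM final). Intracellular ATP was read by ATP-Lite luminescence.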

[18] = qHTS for Inhibitors of ATXN expression: Validation of Cytotoxic Assay (AID 588349)
Summary of the method: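 Read-out: ATP-based luminescence (CellTiter Glo) reflecting viability of HEK293 cells after 72 hr incubation at 37 degrees C with a concentration series of each compound.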

| Compound | outcome [1] | outcome [2] | Potency [3] | Potency [4] | Potency [5] | activation [6] | Potency [7] | viability change [7] | Potency [8] | Potency [9] | Potency [10] | Potency [11] | Potency [12] | Potency [13] | Potency [14] | Potency [15] | Potency [16] | outcome [17] | Potency [18] |
| --- | --- | --- | --- | --- | --- | --- | --- | --- | --- | --- | --- | --- | --- | --- | --- | --- | --- | --- | --- |
| COc1ccc(NC(=O)c2ccc(-c3ccc(-c4noc(C)n4)cc3C)cc2)cc1N1CCN(C)CC1 | inactive | inactive | inactive | inactive | inactive | 2.25% (inactive) | inactive | -8.26% | inactive | inactive | inactive | inactive | inactive | inactive | 22.4 µM (active) | – | – | – | – |
| O=C(O)C1=CCNCC1 | inactive | inactive | inactive | – | inactive | 1.25% (inactive) | inactive | 7.14% | inactive | inactive | inactive | inactive | inactive | inactive | inactive | inactive | inactive | inactive | inactive |
| Cc1ccc([N+](=O)[O-])cc1S(=O)(=O)N(C)C | inactive | inactive | inactive | – | inactive | 1.19% (inactive) and 0.125% (inactive) | inactive | 3.59% | – | inactive | inactive | – | inactive | inactive | inactive | inactive | inactive | inactive | inactive |
| N[C@@H](Cc1ccc(F)cc1)C(=O)O | inactive | inactive | inactive | inactive | – | 0.125% (inactive) | inactive | -9.16% | inactive | inactive | inactive | inactive | inactive | inactive | inactive | – | – | inactive | inactive |
| CCCn1c(=O)c2c(ncn2C)n(CCC)c1=O | inactive | inactive | inactive | – | inactive | 0.5% (inactive) | inactive | 3.43% | inactive | inactive | inactive | inactive | inactive | inactive | inactive | inactive | inactive | – | inactive |
| COc1ccccc1N1CCN(CCN(C(=O)c2ccc(F)cc2)c2ccccn2)CC1 | inactive | inactive | inactive | inactive | inactive | 0.312% (inactive) | – | – | inactive | inactive | inactive | inactive | inactive | inactive | inactive | – | – | inactive | inactive |
| NCCC1CCCC(CCN)N1 (stereo not given) | inactive | inactive | inactive | inactive | inactive | 1.19% (inactive) | – | – | – | inactive | inactive | inactive | inactive | inactive | inactive | – | inactive | inactive | inactive |
| O=c1oc(Cl)c(Cl)c2ccccc12 | inactive | inactive | inactive | inactive | inactive | -4.69% (inactive) | inactive | -4.81% | inactive | inactive | inactive | inactive | inactive | – | inactive | – | – | – | inactive |
| CN1CCN(c2nc3cc(C(F)(F)F)ccc3n3cccc23)CC1 | inactive | inactive | inactive | inactive | inactive | 1.06% (inactive) | inactive | 3.07% | inactive | inactive | inactive | inactive | inactive | inactive | – | – | – | inactive | – |
| CCCCC[C@H](CC(=O)NO)C(=O)N[C@H](C(=O)N1CCC[C@H]1CO)C(C)C | inactive | inactive | inactive | inactive | inactive | -2.88% (inactive) | 16.4 µM (active) | 2.77% | inactive | inactive | inactive | inactive | inactive | inactive | – | – | – | inactive | – |
| Cc1cccc(C(=O)NCN2CCN(c3ccccc3C#N)CC2)c1 | inactive | inactive | inactive | inactive | inactive | 0.562% (inactive) | – | – | inactive | inactive | inactive | – | inactive | – | inactive | – | – | inactive | inactive |
| S=C(S)N1CCCC1 | inactive | inactive | inactive | inactive | – | -0.188% (inactive) | inactive | -3.57% | inactive | inactive | inactive | inactive | inactive | inactive | inactive | – | inactive | – | inactive |
| CCCOC(=O)c1c(-c2ccccc2)nc(CC)c(C(=O)SCC)c1CCC | inactive | inactive | inactive | 2.91 µM (active) | inactive | 1.31% (inactive) | inactive | -5.09% | inactive | inactive | inactive | inactive | inactive | – | inactive | – | inactive | – | inactive |
| COc1ccc(C(=O)NCc2cccnc2)cc1C(=O)NCc1cccnc1 | inactive | inactive | inactive | – | inactive | 0.938% (inactive) | inactive | -5.34% | inactive | inactive | – | inactive | inactive | inactive | inactive | inactive | inactive | inactive | inactive |
| N#C/C(=C\c1ccc(O)c(O)c1)C(=O)NCCc1ccccc1 | inactive | inactive | inactive | inactive | – | 0.438% (inactive) | inactive | -10.3% | inactive | – | – | inactive | inactive | inactive | inactive | – | inactive | inactive | – |
| Nc1ccc(CCNc2ncnc3c2ncn3C2OC(CO)C(O)C2O)cc1 (stereo not given) | inactive | inactive | inactive | inactive | – | 1.06% (inactive) | inactive | 5.22% | inactive | inactive | inactive | inactive | inactive | inactive | inactive | – | inactive | inactive | inactive |
